Target: Malate dehydrogenase, mitochondrial (UniProt P40926)
Assay: cross-link between two proteins; cross-linking mass spectrometry

Succinate dehydrogenase [ubiquinone] flavoprotein subunit, mitochondrial, P31040, sequence (P31040 whole entry): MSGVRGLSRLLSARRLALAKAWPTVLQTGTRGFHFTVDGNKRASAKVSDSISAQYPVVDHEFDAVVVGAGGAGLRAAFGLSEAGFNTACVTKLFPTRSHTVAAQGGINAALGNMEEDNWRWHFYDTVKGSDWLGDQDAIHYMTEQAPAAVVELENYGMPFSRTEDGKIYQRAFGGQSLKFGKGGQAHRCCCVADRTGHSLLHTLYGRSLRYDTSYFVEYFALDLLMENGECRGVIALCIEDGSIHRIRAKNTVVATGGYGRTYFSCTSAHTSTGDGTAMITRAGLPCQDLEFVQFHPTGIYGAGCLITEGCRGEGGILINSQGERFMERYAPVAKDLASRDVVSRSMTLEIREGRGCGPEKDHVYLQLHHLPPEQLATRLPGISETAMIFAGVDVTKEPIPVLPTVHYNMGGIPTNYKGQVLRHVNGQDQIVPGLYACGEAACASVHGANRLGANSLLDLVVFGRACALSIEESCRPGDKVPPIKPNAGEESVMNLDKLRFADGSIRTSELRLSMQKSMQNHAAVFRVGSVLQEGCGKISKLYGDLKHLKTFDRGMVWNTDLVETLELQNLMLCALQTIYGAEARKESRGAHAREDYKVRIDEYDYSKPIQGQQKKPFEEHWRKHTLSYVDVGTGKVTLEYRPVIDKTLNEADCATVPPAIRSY
Peptidyl-prolyl cis-trans isomerase F, mitochondrial, P30405, sequence (P30405 whole entry): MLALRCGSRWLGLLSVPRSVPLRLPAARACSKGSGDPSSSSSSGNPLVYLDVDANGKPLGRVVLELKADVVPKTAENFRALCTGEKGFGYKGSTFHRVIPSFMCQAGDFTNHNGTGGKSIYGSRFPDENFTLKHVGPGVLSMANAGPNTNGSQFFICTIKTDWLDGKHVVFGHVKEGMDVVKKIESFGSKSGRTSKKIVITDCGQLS

Substance	listed as a hit
Dihydrolipoyl dehydrogenase, mitochondrial, P09622	yes
Aldehyde dehydrogenase family 1 member B1, mitochondrial, P30837	yes
Succinate dehydrogenase [ubiquinone] flavoprotein subunit, mitochondrial, P31040	yes
Glutathione reductase, mitochondrial, P00390	yes
Peptidyl-prolyl cis-trans isomerase F, mitochondrial, P30405	yes
Aldehyde dehydrogenase, mitochondrial, P05091	yes

Reference: paper PMC11024108
